Each structure is given as a SMILES string. Hit rate of the full screen: of about 39,000 compounds, about 3,300 (8.5%) were called active. Many of the other results were omitted from the sample, so actives are more common in it than they were.

The assay has as its system HepG2. Put plainly: cytotoxicity call (relative viability < 0.9). The conditions noted are these: 10 µM.
With `C[C@@H]1CN([C@@H](C)CO)C(=O)CCCn2nncc2CO[C@@H]1CN(C)C(=O)Nc1ccc(N2CCCCC2)cc1`, the cytotoxicity call was “inactive”. Regarding `C[C@H]1CN(C(=O)CSc2nnc3c4ccccc4n(Cc4cccc(Cl)c4)c3n2)CCN1C(=O)c1ccccc1F`, the cytotoxicity call is “inactive”.

With `C[C@@H]1CCCCO[C@@H](CN(C)C(=O)c2ccccc2)[C@@H](C)CN([C@H](C)CO)C(=O)c2cc(NC(=O)CCC(F)(F)F)ccc2O1`, the cytotoxicity call was “inactive”. The result for `COc1ccc(NC(=O)N(C)C[C@H]2Oc3c(NC(=O)Nc4cccc5ccccc45)cccc3C(=O)N([C@H](C)CO)C[C@@H]2C)cc1` reads “inactive”. Turning to `C[C@H](CO)N1C[C@H](C)[C@H](CN(C)S(C)(=O)=O)Oc2ccc(NS(=O)(=O)c3cccs3)cc2CC1=O`, the cytotoxicity call was “inactive”.

In the case of `C[C@@H]1CN([C@H](C)CO)C(=O)c2c(c3ccccc3n2C)-c2ccccc2CO[C@@H]1CN(C)Cc1ccccc1`, the cytotoxicity call is “active”.

Regarding `C[C@@H]1CCCCO[C@@H](CN(C)C(=O)Nc2ccccc2)[C@H](C)CN([C@H](C)CO)C(=O)c2cc(NC(=O)C3CCCCC3)ccc2O1`, the cytotoxicity call is “inactive”. The result for `O=C(C[C@@H]1CC[C@H]2[C@@H](COC[C@H](O)CN2S(=O)(=O)c2cccc(F)c2)O1)NCCCN1CCOCC1` reads “inactive”; that for `C[C@H]1CN([C@@H](C)CO)C(=O)c2cccc(NC(=O)c3ccncc3)c2O[C@@H]1CN(C)S(=O)(=O)c1cn(C)cn1`, “inactive”.

As to `C[C@@H]1CN([C@H](C)CO)C(=O)c2cc(NS(=O)(=O)c3ccccc3)ccc2O[C@@H]1CN(C)C(=O)Nc1cccc2ccccc12`, the cytotoxicity call is “active”.

Take `C[C@@H]1CN([C@H](C)CO)C(=O)Cc2cc(NC(=O)c3ccncc3)ccc2O[C@@H]1CN(C)Cc1ccc2c(c1)OCO2`: the cytotoxicity call was “inactive”. As for `C[C@@H]1CN([C@@H](C)CO)C(=O)Cc2cc(NC(=O)Nc3ccc(C(F)(F)F)cc3)ccc2O[C@@H]1CN(C)C(=O)Nc1ccc2c(c1)OCO2`, the cytotoxicity call was “active”.

As for `CN1C(=O)c2cc(NC(=O)c3cscn3)ccc2OC[C@H]2O[C@H](CC(=O)N3CCOCC3)CC[C@@H]21`, the cytotoxicity call was “inactive”. For `C[C@@H]1CCCCO[C@H](CN(C)Cc2ccc(C(=O)O)cc2)[C@@H](C)CN([C@@H](C)CO)C(=O)c2cc(NC(=O)Nc3cccc4ccccc34)ccc2O1`, the cytotoxicity call was “inactive”. Under `C[C@@H]1CN([C@@H](C)CO)C(=O)c2cc(NC(=O)Nc3ccc(C(F)(F)F)cc3)ccc2O[C@@H](C)CCCCO[C@H]1CN(C)CC1CCCCC1` stands “inactive”. For `Cc1cncc2cccc(S(=O)(=O)N[C@H]3CN[C@H](COC(=O)NCCOCCOCCN)C3)c12`, the cytotoxicity call is “inactive”.

`C[C@@H]1CN([C@@H](C)CO)C(=O)c2cc(NC(=O)Cc3cn(C)c4ccccc34)ccc2O[C@H]1CN(C)S(=O)(=O)c1cn(C)cn1`: the cytotoxicity call is “inactive”. Under `C[C@@H]1CCCCO[C@H](CN(C)C(=O)NC2CCCCC2)[C@H](C)CN([C@@H](C)CO)C(=O)c2cc(NC(=O)c3ccccc3)ccc2O1` stands “inactive”. As to `C[C@H](CO)N1C[C@H](C)[C@H](CN(C)S(=O)(=O)c2cn(C)cn2)Oc2ncc(-c3cccc(F)c3)cc2C1=O`, the cytotoxicity call was “inactive”. Under `C[C@@H]1CN([C@H](C)CO)C(=O)c2cc(NC(=O)Cc3ccccc3)ccc2O[C@@H](C)CCCCO[C@H]1CN(C)Cc1ccccc1` stands “inactive”. The result for `COc1ccc([Si](C)(C)[C@H]2[C@H](CCO)O[C@@]3(C(=O)N(Cc4ccc(N5C(=O)c6ccccc6Oc6ccccc65)cc4)c4ccccc43)[C@@H]2C)cc1` reads “active”; that for `COCC#Cc1ccc2c(c1)O[C@@H](CN(C)S(=O)(=O)c1ccc(OC)cc1)[C@H](C)CN([C@H](C)CO)S2(=O)=O`, “inactive”; that for `C[C@@H]1CCCCO[C@@H](CN(C)S(=O)(=O)c2ccc(Cl)cc2)[C@@H](C)CN([C@H](C)CO)C(=O)c2cc(NC(=O)CCCCCC(=O)Nc3ccccc3N)ccc2O1`, “inactive”. Turning to `C[C@@H]1[C@@H]([Si](C)(C)F)[C@H](CC(=O)N2Cc3ccccc3C[C@H]2CO)O[C@@]12C(=O)N(c1ccccc1)c1ccccc12`, the cytotoxicity call is “inactive”.

Regarding `C[C@H]1CN([C@@H](C)CO)C(=O)Cc2cc(NS(=O)(=O)c3cccs3)ccc2O[C@@H]1CN(C)Cc1ccc(Oc2ccccc2)cc1`, the cytotoxicity call is “inactive”.

As to `C[C@@H]1CN([C@@H](C)CO)C(=O)c2cc(NC(=O)CCCCCC(=O)Nc3ccccc3N)ccc2O[C@H]1CN(C)Cc1ccccc1`, the cytotoxicity call is “active”.

On to `C[C@H](CO)N1C[C@H](C)[C@H](CN(C)Cc2ccccc2)Oc2c(NC(=O)Nc3ccc(C(F)(F)F)cc3)cccc2C1=O`, for which the cytotoxicity call was “inactive”. For the molecule `COc1ccc(CN(C)C[C@@H]2Oc3ccc(NS(=O)(=O)c4cn(C)cn4)cc3C(=O)N([C@@H](C)CO)C[C@@H]2C)cc1`, the cytotoxicity call is “inactive”. The result for `C[C@H]1CN([C@@H](C)CO)C(=O)Cc2cc(NS(=O)(=O)c3ccccc3)ccc2O[C@@H]1CN(C)S(=O)(=O)c1cn(C)cn1` reads “inactive”; that for `NC(=S)Nc1ccncc1`, “inactive”. For the molecule `CCS(=O)(=O)NCC[C@H]1CC[C@H](NS(=O)(=O)c2ccccc2C)[C@@H](CO)O1`, the cytotoxicity call was “inactive”. Under `C[C@@H]1CN([C@@H](C)CO)S(=O)(=O)c2ccc(C#CCN(C)C)cc2O[C@H]1CN(C)Cc1ccccc1F` stands “inactive”. The result for `C[C@@H]1CN([C@@H](C)CO)C(=O)c2c(c3ccccc3n2C)-c2ccccc2CO[C@H]1CN(C)C(=O)c1cc(Cl)cc(Cl)c1` reads “inactive”; that for `COc1ccc2c3c(n(c2c1)C)[C@@H](CO)N(C[C@]13CCN(CC1)C(=O)Nc1cccc(c1)F)C(=O)CN1CCOCC1`, “inactive”.

For the molecule `O=C(O)c1ccc(N[C@@H]2O[C@H](CO)[C@@H](O)[C@H](O)[C@H]2O)cc1`, the cytotoxicity call was “inactive”. The result for `NC[C@@](O)(c1ccc(Cl)cc1)c1ccc(-c2cn[nH]c2)cc1` reads “active”; that for `C[C@@H]1CCCCO[C@@H](CN(C)S(=O)(=O)c2ccc(Cl)cc2)[C@H](C)CN([C@@H](C)CO)C(=O)c2cc(NC(=O)c3ccncc3)ccc2O1`, “inactive”. Take `CS(=O)(=O)[O-].C[n+]1ccccc1C=NO`: the cytotoxicity call was “inactive”. The result for `C[C@@H]1CN([C@@H](C)CO)C(=O)Cc2cc(NC(=O)Cc3ccccc3)ccc2O[C@H]1CN(C)S(=O)(=O)c1cccs1` reads “inactive”. As for `C[C@H]1CN([C@@H](C)CO)C(=O)Cc2cc(NC(=O)Cc3cn(C)c4ccccc34)ccc2O[C@@H]1CN(C)Cc1ccc(Oc2ccccc2)cc1`, the cytotoxicity call is “inactive”. `C[C@@H]1CCCCO[C@H](CN(C)S(=O)(=O)c2ccc(Cl)cc2)[C@@H](C)CN([C@@H](C)CO)C(=O)c2cc(NC(=O)Cc3ccccc3)ccc2O1`: the cytotoxicity call is “inactive”. Under `COc1ccc(C#Cc2ccc3c(c2)O[C@@H](CN(C)C(=O)c2ccccn2)[C@@H](C)CN([C@@H](C)CO)S3(=O)=O)cc1` stands “inactive”; under `C[C@H](CO)N1C[C@H](C)[C@@H](CN(C)S(=O)(=O)c2cn(C)cn2)Oc2ccc(NC(=O)Nc3ccccc3)cc2CC1=O`, “inactive”; under `CCCCCCCCCCCCCCCC[N+](C)(C)CCN(Cc1ccc(OC)cc1)c1ncccn1`, “active”. With `Nc1ncnc2c1ncn2[C@H]1CCCO1`, the cytotoxicity call was “inactive”. `Cc1cc(C(=O)Nc2cccc3c2O[C@H](CN(C)C(=O)NC2CCCCC2)[C@@H](C)CN([C@@H](C)CO)C3=O)n(C)n1`: the cytotoxicity call is “inactive”. Consider `COc1ccccc1OCC(O)COC(N)=O` (stereo unspecified), for which the cytotoxicity call was “active”.

The record behind these values is the antibiotic and cytotoxicity screens of Wong et al. (2023).
